Columns and labels:
Experiment in all cases: growth inhibition (% activity, log2 RLU normalised to DMSO / staurosporine); higher = more growth inhibition
Conditions in all cases: 33 µM
DIPGX29 = test system: DIPGX29 (H3.3 K27M diffuse intrinsic pontine glioma line)
In short: (§1)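 On Geltrex-coated 384-well plates, pHGG cell lines and H9-derived neural stem cells were grown with approved drugs pinned in at a single final concentration of about 33 μM, in triplicate, for 7 days at 37 °C, 5% CO2. Per-plate normalisation of log2-transformed CellTiter-Glo luminescence to % activity between solvent and positive control wells followed. Each growth-inhibition value is the median over the replicates.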

DIPGX37 = test system: DIPGX37 (H3.3 K27M diffuse intrinsic pontine glioma line)
In short: as §1

DIPGX7 = test system: DIPGX7 (H3.3 K27M diffuse intrinsic pontine glioma line)
In short: as §1

DIPGX9 = test system: DIPGX9 (diffuse intrinsic pontine glioma line)
In short: as §1

HGGX39 = test system: HGGX39 (paediatric high-grade glioma line)
In short: as §1

HGGX6 = test system: HGGX6 (H3.3 G34R paediatric high-grade glioma line)
In short: as §1

HNSC = test system: HNSC
In short: as §1

SUDIPGIV = test system: SUDIPGIV (diffuse intrinsic pontine glioma line)
In short: as §1

SUDIPGVI = test system: SUDIPGVI (diffuse intrinsic pontine glioma line)
In short: as §1

SUDIPGXIII = test system: SUDIPGXIII (diffuse intrinsic pontine glioma line)
In short: as §1

SMILES	growth inhibition (DIPGX29)	growth inhibition (DIPGX37)	growth inhibition (DIPGX7)	growth inhibition (DIPGX9)	growth inhibition (HGGX39)	growth inhibition (HGGX6)	growth inhibition (HNSC)	growth inhibition (SUDIPGIV)	growth inhibition (SUDIPGVI)	growth inhibition (SUDIPGXIII)
O=C(O)CCc1nc(-c2ccccc2)c(-c2ccccc2)o1	-0.808%	1.84%	-1.35%	-1.33%	0.585%	1.25%	-2.45%	-2.53%	0.464%	1.19%
CCCC(=O)Nc1ccc(OCC(O)CNC(C)C)c(C(C)=O)c1 (stereo not given)	-1.23%	-0.501%	-1.01%	-0.6%	-0.175%	0.315%	-4.5%	-0.848%	-2.3%	-1.79%
Cc1oncc1C(=O)Nc1ccc(C(F)(F)F)cc1	12%	9.13%	10.1%	22.6%	24.2%	9.78%	55.7%	28.2%	1.33%	2.78%
NC12CC3CC(CC(C3)C1)C2	0.311%	-1.43%	0.524%	0.931%	2.31%	1.23%	-2.35%	0.117%	0.782%	-2.09%
CO[C@H]1/C=C/O[C@@]2(C)Oc3c(C)c(O)c4c(O)c(c5c(nc6cc(C)ccn65)c4c3C2=O)NC(=O)/C(C)=C\C=C\[C@H](C)[C@H](O)[C@@H](C)[C@@H](O)[C@@H](C)[C@H](OC(C)=O)[C@@H]1C	-0.23%	1.09%	0.284%	1.81%	1.27%	1.5%	0.942%	-1.07%	1.39%	-1.05%
NCCC(O)(P(=O)(O)O)P(=O)(O)O	0.943%	2.91%	2.33%	0.0373%	2.9%	1.86%	2.52%	1.34%	2.52%	0.475%
CN1CCC(=C2c3ccccc3CC(=O)c3sccc32)CC1	-0.432%	0.985%	-0.625%	0.0911%	0.272%	2.44%	1.53%	-1.24%	0.438%	0.861%
CC(=O)OCC(=O)[C@@]1(O)CC[C@H]2[C@@H]3CCC4=CC(=O)C=C[C@]4(C)[C@H]3[C@@H](O)C[C@@]21C	2.24%	0.724%	2.19%	3.92%	5.57%	2.03%	1.11%	2.53%	-1.15%	2.13%
O=C(O)C(=O)O.[NH-]C1CCCCC1[NH-].[Pt+2] (stereo not given)	-0.101%	2.05%	-0.541%	7.2%	-0.76%	1.66%	1.98%	-1.88%	0.474%	1.07%
Cc1cccc(CN2CCN(C(c3ccccc3)c3ccc(Cl)cc3)CC2)c1 (stereo not given)	6.1%	6.46%	7.93%	8.12%	6.5%	7.41%	3.84%	25.4%	4.9%	4.67%
C[N+]1(C)[C@@H]2C[C@@H](OC(=O)C(O)(c3cccs3)c3cccs3)C[C@H]1[C@@H]1O[C@@H]12	-2.02%	-0.731%	-2.26%	-2.3%	-2.1%	-0.274%	-3.15%	-1.02%	-2.31%	0.889%
CC[C@@H]([C@H](C)O)n1ncn(-c2ccc(N3CCN(c4ccc(OC[C@@H]5CO[C@@](Cn6cncn6)(c6ccc(F)cc6F)C5)cc4)CC3)cc2)c1=O	-3.19%	-0.0907%	-0.181%	-2.09%	-0.245%	-1.15%	-2.54%	-2.62%	-1.64%	0.673%
CCCCCCNC(=O)n1cc(F)c(=O)[nH]c1=O	5.51%	0.97%	4.27%	14%	6.44%	9.38%	24.6%	11.2%	3.57%	2.43%
Cc1c(N(C)C)c(=O)n(-c2ccccc2)n1C	-0.911%	-0.00267%	0.576%	-1.42%	2.61%	-1.31%	-0.0115%	-1.34%	-0.66%	0.298%
CC(=O)Oc1cc2c(s1)CCN(C(C(=O)C1CC1)c1ccccc1F)C2 (stereo not given)	0.962%	-2.57%	1.32%	-0.813%	0.291%	-2.02%	0.528%	-0.967%	-3.04%	-1.75%
CCc1c(Cl)c(O)c(Cl)c(O)c1C(=O)O[C@H]1[C@H](O)[C@H](OC)[C@H](OC/C2=C\C=C\C[C@H](O)/C(C)=C/[C@H](CC)[C@@H](O[C@@H]3OC(C)(C)[C@@H](OC(=O)C(C)C)[C@H](O)[C@@H]3O)/C(C)=C/C(C)=C/C[C@@H]([C@@H](C)O)OC2=O)O[C@@H]1C	0.669%	2.16%	0.835%	-0.411%	9.09%	0.0636%	11.6%	3.19%	2.46%	0.498%
N=C(N)NC(=N)NCCc1ccccc1	2.55%	2.09%	2.16%	3.4%	3.43%	1.66%	13%	3.22%	7.27%	2.1%
C[C@@H]1[C@H](O)[C@@H](C)/C=C/C=C/C=C/C=C/C=C/C=C/C=C/[C@H](O[C@@H]2O[C@H](C)[C@@H](O)[C@H](N)[C@@H]2O)C[C@@H]2O[C@](O)(C[C@@H](O)C[C@@H](O)[C@H](O)CC[C@@H](O)C[C@@H](O)CC(=O)O[C@H]1C)C[C@H](O)[C@H]2C(=O)O	1.5%	0.689%	0.985%	2.51%	1.45%	3.13%	2.79%	-0.529%	0.154%	1.88%
CC1(C(=O)O)CCC2(C)CCC3(C)C(=CC(=O)C4C5(C)CCC(OC6OC(C(=O)O)C(O)C(O)C6OC6OC(C(=O)O)C(O)C(O)C6O)C(C)(C)C5CCC43C)C2C1 (stereo not given)	-2.43%	0.376%	-1.5%	-0.788%	-1.63%	-0.137%	-2.93%	-1.58%	-3.15%	0.0626%

SMILES	growth inhibition (DIPGX29)	growth inhibition (DIPGX37)	growth inhibition (DIPGX7)	growth inhibition (DIPGX9)	growth inhibition (HGGX39)	growth inhibition (HGGX6)	growth inhibition (HNSC)	growth inhibition (SUDIPGIV)	growth inhibition (SUDIPGVI)	growth inhibition (SUDIPGXIII)
CN1CCN(CCCN2c3ccccc3Sc3ccc(C(F)(F)F)cc32)CC1	14.9%	0.958%	12.3%	0.94%	7.39%	8.55%	9.67%	4.53%	-3.52%	0.946%
OC(CCN1CCCC1)(c1ccccc1)C1CCCCC1 (stereo not given)	-1.59%	0.342%	-1.45%	-1.38%	-2.22%	-0.386%	-0.926%	-0.217%	-0.619%	-1.02%
NCCNCCNCCNCCN	1.8%	3.32%	2.9%	2.04%	2.02%	3.41%	4.1%	5.08%	4.87%	0.192%
COc1cc2nc(N3CCN(C(=O)C4COc5ccccc5O4)CC3)nc(N)c2cc1OC (stereo not given)	0.458%	2.32%	1.34%	0.0132%	2.47%	1.58%	-0.951%	-3.82%	1.52%	2.13%
CC(C)Cn1cnc2c(N)nc3ccccc3c21	0.9%	3.11%	0.885%	0.567%	1.26%	2.84%	0.687%	0.0825%	3.61%	0.156%
C#C[C@]1(O)CC[C@H]2[C@@H]3CCc4cc(O)ccc4[C@H]3CC[C@@]21C	0.982%	1.91%	0.741%	0.29%	0.261%	2.48%	0.451%	-1.64%	1.36%	0.6%
COc1ccccc1OCCNCC(O)COc1cccc2[nH]c3ccccc3c12 (stereo not given)	6.61%	2.55%	3.4%	3.73%	5.74%	4.11%	7.57%	1.9%	5.96%	2.05%
Clc1ccc(C(Cn2ccnc2)OCc2ccc(Sc3ccccc3)cc2)c(Cl)c1 (stereo not given)	2.76%	0.833%	2.5%	4.7%	11.8%	8.32%	14%	11.4%	2.82%	5.1%
CCOc1ccc2ccccc2c1C(=O)N[C@@H]1C(=O)N2[C@@H]1SC(C)(C)[C@@H]2C(=O)O	-3.12%	-0.795%	1.5%	-1.14%	-0.856%	-5.66%	31.9%	-2.67%	-10.4%	2.26%
NC(CO)(CO)CO	0.378%	1.73%	0.549%	1.18%	1.76%	0.412%	0.671%	1.48%	2.52%	0.677%
COC(=O)C1=C(C)NC(C)=C(C(=O)OC)C1c1ccccc1[N+](=O)[O-]	-2.53%	-2.53%	0.0754%	3.5%	-0.258%	-0.288%	8.49%	-2.66%	-7.47%	-0.486%
CCN(Cc1ccncc1)C(=O)C(CO)c1ccccc1 (stereo not given)	-2.54%	-1.96%	-1.34%	-0.78%	-1.19%	0.149%	-4.87%	-1.01%	-0.507%	-1.24%
CC(C)CC(N)=O	0.179%	0.749%	-0.469%	-0.164%	0.0712%	1.61%	-1.96%	-1.02%	-0.151%	-12.8%
COC(=O)/C=C/C(=O)OC	-1.63%	0.743%	-0.432%	-0.334%	0.42%	-3.26%	6.49%	-2.1%	-1%	1.57%
COc1ccc([C@@H]2Sc3ccccc3N(CCN(C)C)C(=O)[C@@H]2OC(C)=O)cc1	-1.14%	-1.86%	0.795%	-0.923%	-2.92%	-0.0969%	-0.232%	-1.32%	-1.92%	0.713%
CCOC(=O)c1c(C)n(C)c2ccc(O)cc12	0.475%	0.373%	0.137%	-1.16%	1.77%	1.27%	-0.219%	0.902%	-0.0936%	-1.54%
Oc1c(Cl)cc(Cl)c2cccnc12	4.67%	3.08%	4.55%	5.64%	6.44%	-1.25%	44.3%	3.67%	4.23%	2.6%
CC1CCc2cc(F)cc3c(=O)c(C(=O)O)cn1c23 (stereo not given)	-0.61%	1.22%	0.338%	-0.551%	1.41%	2.29%	0.388%	-1.52%	0.839%	-18.7%
CCN1CCCC1CNC(=O)c1cc(S(=O)(=O)CC)c(N)cc1OC (stereo not given)	2.92%	-2.18%	2.4%	-0.361%	1.17%	-1.1%	0.824%	2.02%	-8.92%	-0.464%
